Compounds with a hit are over-represented: about 19% of the library has one in this group of screens.
HT1080 IDH1KD tx – toxicity to HT-1080 IDH1 knockdown cells (counter line); HT-1080 IDH1 knockdown viability, ATP luminescence, 48 h; Potency, µM (doses to about 46.1 µM), for the others: at the highest dose activity, negative = toxicity, hits mostly cytotoxic; hit rate 2% among 360,000;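 note: potency is the fitted concentration of half-maximal effect; 0% = DMSO wells and -100% = cell-free medium wells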
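HT-1080-IDH1KD cells (IDH1 knocked down), 750/well in RPMI with 5% FBS, treated with compound 48 h at 37 degrees C. Viability by CellTiter-Glo luminescence, normalised to DMSO and no-cell wells; concentration-response curves classed.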
IL1B secr inh – inhibitors of inflammasome signaling (IL-1 beta secretion); hit rate 4.7% among 360,000; activity change, % at 57.5 µM; THP-1 LPS/ATP IL-1B secretion, AlphaLISA, 16 h; active compounds read low; AID 743279; in the data active = activity change below about -50%; inconclusive = mostly about -30% to -49%
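Secreted IL-1B measured by AlphaLISA bead assay after 16 h compound exposure of THP-1 cells; compounds (final up to 57.5 uM) added 1 h before LPS (250 ng/mL) and ATP (1.25 mM) stimulation; lower signal means less secretion.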
TDP1 cell CPT – growth inhibition of DT40 Tdp1-/-;hTDP1 cells with camptothecin (screen for TDP1 inhibitors); hit rate 12% among 420,000; chicken DT40 Tdp1-/-;hTDP1 cells + 20 nM CPT, ATP luminescence, 48 h; Potency, µM (highest dose often 46.2 µM), for inactives: top-dose activity change, negative = growth inhibition, most hits filed as inhibitors; note: potency is the fitted concentration of half-maximal effect; nearly all actives have a fitted effect of over 55% in size
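Chicken DT40 Tdp1-/- cells complemented with human TDP1, 400 cells/well, exposed to compounds plus 20 nM camptothecin for at least 48 h at 37 C; viability read as ATP content by CellTiter-Glo luminescence.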
TDP1 cell noCPT – qHTS for Inhibitors of human tyrosyl-DNA phosphodiesterase 1 (TDP1): qHTS in cells in absence of CPT; DT40 Tdp1-/- hTDP1 cells, no CPT, ATP luminescence, 48 h; Potency, µM (top dose mostly 46.2 µM), inactives show top-dose activity change, negative = growth inhibition, usual class: inhibitors; hit rate 15% among 420,000; note: potency is the fitted concentration of half-maximal effect; nearly all actives have a fitted effect of over 55% in size
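No-CPT arm: Tdp1-/-;hTDP1 DT40 cells (400/well) plus compounds, incubated ≥48 hr at 37 °C. Readout CellTiter-Glo luminescence.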
HT1080NT lethal – kills 2HG-producing HT-1080-NT fibrosarcoma cells; HT-1080-NT fibrosarcoma viability, CellTiter-Glo ATP luminescence, 48 h; Potency, µM (titrated, usually from 46.1 µM), without a hit: at the highest dose activity, negative = less viability, most hits filed as cytotoxic; hit rate 1.6% among 360,000; AID 686970;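 note: NT is the 2HG producing partner of a matched IDH1 knockdown line; potency is the fitted concentration of half-maximal effect; 0% = DMSO-treated cells and -100% = media-only wells without cells; nearly all actives have a fitted effect of over 55% in size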
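Compounds were tested in concentration-response format on HT-1080-NT cells for 48 hours at 37 degrees C. Cell viability came from CellTiter-Glo luminescence; curves were classified by r2, response magnitude and activity.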
The depositor's hits bear a star; ? = inconclusive; / = not tested or not shown; [ ] = remark or other dose. Unless noted, calls come from the whole dose curve; as a rule, active = well fitted curve in the direction sought with a large enough effect; inconclusive = small, poorly fitted or top-dose-only effect, or another doubt; inactive = no such curve, though single readings can be large; an effect the other way counts as inactive or inconclusive. Unless noted, % is set by controls: 0 for no effect and ±100 for the full control effect.

SMILES	HT1080 IDH1KD tx	IL1B secr inh	TDP1 cell CPT	TDP1 cell noCPT	HT1080NT lethal
COC(=O)C1=CN(c2ccc(N3CCOCC3)cc2)C(N)=C(C#N)C1c1ccccc1 (configuration not stated)	-9.6%	-2.9	?	18.4µM*	-14.4%
Cc1cccc(N2CC(C(=O)OCC(=O)c3c(N)n(CC(C)C)c(=O)n(C)c3=O)CC2=O)c1C (configuration not stated)	4.6%	1.8	?	?	4.1%
COc1ccccc1Nc1ncccc1C(=O)NCc1ccccc1	5.7%	22.4	-23.8%	-9.0%	7.9%
O=C(C[n+]1ccccc1)N/N=C/c1ccccc1F	-0.8%	21.9	-19.7%	-18.1%	4.8%
O=C(Nc1ccccc1)c1cc(C2CCCCN2S(=O)(=O)c2cccs2)on1 (configuration not stated)	-22.9%	-14.4	-27.1%	?	-16.9%
Cc1nc(Nc2ccc3c(c2)OCCO3)c2oc3ccccc3c2n1	-19.1%	-83.8*	?	20.6µM*	-19.3%
COC(=O)[C@@H]1C[C@@H](NC(=O)c2cnsn2)CN1Cc1ccc(Cl)cc1	/	/	-12.7%[9.04 µM]	-14.9%	/
CC(Sc1nc(-c2ccccc2)cc(C(F)(F)F)n1)C(=O)N1CCCC1 (configuration not stated)	5.0%	-3.4	?	-21.9%	-0.1%
CCOc1ccccc1C(=O)Nc1cc(C(=O)NCCc2ccccc2)ccc1Cl	16.1%	11.6	-6.4%	?	2.3%
CC(=O)O[C@H]1C[C@H]2CC[C@@H]3[C@H]4C[C@@H]([N+]5(C)CCCCC5)[C@@H](OC(C)=O)[C@]4(C)CC[C@@H]3[C@@]2(C)C[C@@H]1[N+]1(C)CCCCC1	/	/	1.8%	-4.1%	/
CCC(C)c1ccc(O)c(NC(=O)c2cccnc2)c1 (configuration not stated)	3.0%	19.9	?	?	2.4%
CCCn1c(SCC(=O)Nc2nnc(C)s2)nnc1-c1ccoc1C	1.6%	-0.2	-23.0%	?	0.8%
Cc1c(O)c(CN(C)C)cc2c1oc(=O)c1ccccc12	8.9%	?	-0.3%	?	2.8%
Cc1ccccc1N=Nc1c(C)[nH]n(C(N)=S)c1=O	9.8%	-0.5	1.16µM*	1.16µM*	3.6%
COc1ccc(CNC(=O)C2=C(C)C(=O)OC23CCCCC3)cc1OC	/	/	-15.2%	?	/
C=CCC1(CC=C)CCCN1C(=O)c1cc(COc2ccccc2SC)on1	-15.8%	-1.3	?	20.6µM*	-5.8%
COC(=O)c1nnn(-c2nonc2N)c1COc1ccc(C=O)cc1OC	?	4.3	14.6µM*	9.2µM*	-27.0%
O=C(Nc1cccc(NC(=O)c2cccs2)c1)c1ccc(Br)o1	-6.6%	-11.1	-24.9%	20.6µM*	2.2%
CC(C)(C)OC(=O)C[C@@H]1C/C=C\C[C@H](CC(=O)N(CCO)Cc2ccccc2)C(=O)NC[C@@H](c2ccccc2)OC1=O	1.3%	-22.8	?	23.1µM*	-1.1%
COc1cccc(C2CC(c3c(-c4ccccc4)c4cc(Cl)ccc4[nH]c3=O)=NN2S(C)(=O)=O)c1OC (configuration not stated)	18.4µM*	?	20.6µM*	16.4µM*	?
O/N=C\c1ccc(-c2ccccc2)o1	17.1%	0.0	-2.8%	0.9%	16.5%
O=C1C2CCCCN2C(=O)N1CCCCN1CCN(c2cccc(C(F)(F)F)c2)CC1 (configuration not stated)	-3.3%	?	10.3µM*	?	-24.2%
CC(C)C(N)c1csc(NC(=O)Nc2cccc(Cl)c2)n1 (configuration not stated)	?	?	?	20.6µM*	23.1µM*
N#CC1=C(N)NC(=S)C(C(N)=O)C1c1ccc(Cl)cc1Cl (configuration not stated)	?	5.5	10.3µM*	18.4µM*	?
CCOc1ccc(C(=O)C2CCN(CC(=O)Nc3ccccc3N3CCOCC3)CC2)cc1	?	-25.1	16.4µM*	18.4µM*	?
SMILES	HT1080 IDH1KD tx	IL1B secr inh	TDP1 cell CPT	TDP1 cell noCPT	HT1080NT lethal
O=C(NCC(c1ccco1)N1CCCCC1)c1ccc([N+](=O)[O-])s1 (configuration not stated)	-4.5%	-15.5	18.4µM*	23.1µM*	-7.4%
CC1(C)N=C(N)N=C(N)N1c1cccc(CN)c1	?	-1.9	-24.7%	?	1.9%
CCOc1ccc(-c2nc(C#N)c(NCC3CCCO3)o2)cc1 (configuration not stated)	0.4%	-4.2	-28.3%	-30.0%	5.5%
CC(NCc1ccc(N(C)C)cc1)C1CC2CCC1C2 (configuration not stated)	3.7%	-60.7*	?	?	-2.3%
CCOC(=O)c1ccn(-c2nc(-c3cccc(OC)c3)cc(C(F)(F)F)n2)n1	/	/	14.6µM*	20.6µM*	/
Cc1noc(C)c1C(=O)N1CCC[C@@]2(CCN(Cc3ccc(C#N)cc3)C2)C1	/	/	1.3%	-12.5%	/
CCOC(=O)C(C)/C(C)=N\Nc1ccc([N+](=O)[O-])cc1[N+](=O)[O-] (configuration not stated)	-22.1%	19.8	?	?	-1.2%
Cc1ccc(S(=O)(=O)N2CC(O)C[C@H]2C(=O)OCC(=O)Nc2ccc(N3CCCCC3)cc2)cc1C (some centres not stated)	-5.7%	-1.4	?	18.4µM*	-7.9%
COc1ccccc1CN1C[C@@H]2C[C@@H](c3ccccc3OC)N3CCC[C@@]23C1=O	-14.7%	-15.5	16.4µM*	?	-5.0%
CCCCOc1ccc(C(=O)NCC(=O)N2CCN(Cc3ccc4c(c3)OCO4)CC2)cc1	-19.8%	-6.1	?	13µM*	-11.7%
COc1cc(CNCc2ccc(OC)cc2OC)cc(OC)c1	-8.4%	-8.3	?	20.6µM*	-3.7%
Cn1cc(CN2CCC(Oc3ccc(C(=O)N4CCCCC4)cc3)CC2)cn1	-0.8%	3.5	9.6%	-0.5%	1.8%
S=c1[nH]nc(-c2cc(-c3ccccn3)nc3ccccc23)o1	-1.4%	0.0	?	?	-0.7%
Cc1ccc2nc(SCc3nc4ccccc4c(=O)[nH]3)[nH]c2c1	-10.5%	-97.8*	?	20.6µM*	-13.2%
COc1ccc(CNC(=O)C(=O)NCC2OCCN2S(=O)(=O)c2ccccc2)cc1 (configuration not stated)	-0.2%	3.8	-12.6%	-24.4%	4.9%
Cc1ccc(Nc2nc3ccccc3n3cnnc23)c(Cl)c1	10.1%	-9.7	-22.9%	-29.7%	28.5%

Screens deposited in PubChem BioAssay by National Center for Advancing Translational Sciences (NCATS).
